Compounds without any hit were thinned out: in the full panel of roughly 83,000, 20% have a hit.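 Negative percent growth values reflect cell death: -40 means 40% of the cells present at the start died, and -100 means all died.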 A number with no mark means an inactive call. Activity calls are given as the source filed them. How the source made its calls: active means growth percent below 10; inactive means the rest.

From PubChem BioAssay (NCI) come the findings set out here.

Among the test systems are NCI-H23 lung; NCI-H226 lung; NCI-H322M lung; HOP-62 NSCLC; NCI-H460 lung; HOP-92 NSCLC; NCI-H522 lung; A549/ATCC NSCLC; 786-0 renal; COLO 205 colon.
Common to all, as to assay: NCI-60 one-dose screen, 48 h (100 = growth as untreated, 0 = no growth, -100 = all killed)
Conditions in all cases: 10 µM unless noted

Regarding `CCOP(=O)(O)OP(=O)(O)OCC`, the growth with NCI-H23 lung was 104%; with NCI-H226 lung it was 103%; in the assay with NCI-H322M lung it was 98.1%; in the assay on HOP-62 NSCLC, 103%; in the assay with NCI-H460 lung it was 103%; in the assay with HOP-92 NSCLC, 98.6%. For the same molecule, the growth in the assay with NCI-H522 lung is 82.5%; in the assay on A549/ATCC NSCLC, 106%; with 786-0 renal, 99.4%.

With `Cc1ccc(Nc2nc(NCCO)c3ccccc3n2)cc1C`, the growth with NCI-H23 lung is 15.8%; in the assay with NCI-H226 lung, 1.03% (active); with NCI-H322M lung, 55.5%; with HOP-62 NSCLC, 20.3%; in the assay on NCI-H460 lung it was -2.08% (active); with HOP-92 NSCLC it was 89.7%. Also, the values for the growth with NCI-H522 lung, with A549/ATCC NSCLC and with 786-0 renal were -21% (active), 13.6% and 29%, respectively.

With `COc1ccc(/C=C/C(=O)c2ccc(NC(=O)CSc3nnc(-c4ccc(OC)cc4)n3-c3ccccc3)cc2)cc1`, the growth in the assay on NCI-H23 lung was 99.2%; in the assay with NCI-H226 lung, 99.2%; in the assay on NCI-H322M lung, 103%; in the assay on HOP-62 NSCLC it was 101%; in the assay with NCI-H460 lung, 107%; in the assay with HOP-92 NSCLC, 106%. Further, the results for the growth with NCI-H522 lung, with A549/ATCC NSCLC and with 786-0 renal were 91.4%, 80.2% and 102%, respectively.

With `COc1cc2cc(C(=O)Nc3ccccc3)c(N)nc2cc1OC`, the growth was 77.6% with NCI-H23 lung; 65.2% with NCI-H226 lung; 44.1% in the assay on NCI-H322M lung; 47.7% in the assay with HOP-62 NSCLC; -40.2% (active) in the assay on NCI-H460 lung; -11.4% (active) in the assay on HOP-92 NSCLC. Moreover, the growth is -65.3% (active) in the assay with NCI-H522 lung, 15.3% in the assay on A549/ATCC NSCLC and 21.2% in the assay with 786-0 renal.

Regarding `Cc1ccc(NC(=O)c2[nH]c(SCCN(C)C)nc2-c2ccc(F)cc2)cc1C#Cc1cnc2cccnn12`, the growth in the assay with NCI-H23 lung was 66.7%; in the assay with NCI-H226 lung, 55.9%; in the assay with NCI-H322M lung, 48.1%; in the assay on HOP-62 NSCLC, -8.9% (active); in the assay with NCI-H460 lung, -69.4% (active); in the assay on HOP-92 NSCLC, 80.4%. The growth in the assay on NCI-H522 lung was 1.49% (active); in the assay on A549/ATCC NSCLC it was 5.21% (active); in the assay on 786-0 renal it was -67.1% (active).

For `O=c1c2sc3ccccc3c2nnn1-c1ccc(F)c(Cl)c1`, the growth with NCI-H23 lung was 73%; in the assay with NCI-H226 lung, 34.3%; in the assay with NCI-H322M lung, 49.4%; with HOP-62 NSCLC, -15% (active); with NCI-H460 lung, 10.4%; in the assay with HOP-92 NSCLC, -1.07% (active). Also, the growth in the assay with NCI-H522 lung is 64.5%; in the assay on A549/ATCC NSCLC, 30.3%; with 786-0 renal, 31.9%; in the assay on COLO 205 colon, 41.9%.

On to `O=[N+]([O-])c1cc(F)c2cccnc2c1O`, for which the growth with NCI-H23 lung was 87.8%; with NCI-H226 lung it was 102%; in the assay with NCI-H322M lung it was 100%; in the assay on HOP-62 NSCLC it was 97.1%; with NCI-H460 lung, 92.1%; in the assay with HOP-92 NSCLC it was 104%. In addition, the growth in the assay with NCI-H522 lung was 60.8%; in the assay on A549/ATCC NSCLC, 105%; in the assay on 786-0 renal it was 102%.

For `CNC(=O)c1cc(Oc2ccc(NC(=O)c3[nH]c(SC)nc3-c3ccc(F)cc3)cc2)ccn1`, the growth in the assay with NCI-H23 lung was 75.4%; with NCI-H226 lung, 81.7%; in the assay with NCI-H322M lung, 85.4%; in the assay on HOP-62 NSCLC, 95%; in the assay with NCI-H460 lung it was 72.6%; in the assay on HOP-92 NSCLC it was 70.6%. Also, the figures for the growth in the assay with NCI-H522 lung, in the assay on A549/ATCC NSCLC and in the assay with 786-0 renal were 68%, 72.2% and 78.1%, respectively.

Turning to `CCOC(=O)c1sc2nc(-c3cc4ccccc4o3)cc(-c3ccc(Cl)cc3)c2c1N`, the growth with NCI-H23 lung was 98.9%; in the assay on NCI-H226 lung, 89.2%; in the assay with NCI-H322M lung, 112%; in the assay on HOP-62 NSCLC, 107%; in the assay with NCI-H460 lung, 110%; in the assay on HOP-92 NSCLC it was 71.1%. The figures for the growth in the assay on NCI-H522 lung, with A549/ATCC NSCLC and in the assay with 786-0 renal were 88.6%, 123% and 118%, respectively.

Consider `CCC1CCc2nc3sc(C(=O)Nc4cccc(F)c4)c(N)c3cc2C1` (stereo not given), for which the growth is 91.7% in the assay on NCI-H23 lung; 85.2% in the assay on NCI-H226 lung; 87.8% in the assay with NCI-H322M lung; 74.1% with HOP-62 NSCLC; 74.5% in the assay on NCI-H460 lung; 61.4% in the assay with HOP-92 NSCLC. Further, the growth in the assay on NCI-H522 lung is 70.1%; in the assay on A549/ATCC NSCLC it was 66.3%; with 786-0 renal, 83.1%.

Turning to `CCOC(=O)c1ccccc1SC(C[N+](=O)[O-])c1ccccc1` (stereo not given), the growth with NCI-H23 lung was 99.1%; in the assay with NCI-H226 lung it was 86.2%; in the assay on NCI-H322M lung, 116%; in the assay with HOP-62 NSCLC, 118%; with NCI-H460 lung it was 107%; in the assay on HOP-92 NSCLC, 90.5%. Besides, the growth in the assay with NCI-H522 lung was 88.8%; in the assay on A549/ATCC NSCLC, 78.7%; with 786-0 renal it was 98.7%.

Turning to `CC(C)NC(=O)OCC#CCOC(=O)NC(C)C`, the growth was 99.6% in the assay with NCI-H23 lung; 106% in the assay on NCI-H226 lung; 86.8% with NCI-H322M lung; 104% with HOP-62 NSCLC; 108% in the assay on NCI-H460 lung; 105% in the assay with HOP-92 NSCLC. Besides, the growth is 89.1% in the assay on NCI-H522 lung, 96.7% in the assay with A549/ATCC NSCLC and 102% in the assay with 786-0 renal.

Consider `CS(=O)(=O)Nc1cc(-c2cc3ncc(C#N)c(Nc4ccc(Oc5ccccc5)c(Cl)c4)c3s2)cnc1Cl`, for which the growth in the assay with NCI-H23 lung is 56.6%; in the assay with NCI-H226 lung, 64.3%; in the assay with NCI-H322M lung, 26.9%; in the assay with HOP-62 NSCLC it was 54.8%; with NCI-H460 lung, 21.7%; with HOP-92 NSCLC, 45.6%. Also, the growth in the assay on NCI-H522 lung is 32.4%; with A549/ATCC NSCLC, 55.2%.

As for `Cc1cc(C)c2c(n1)sc1c(Nc3ccc(OCc4ccccc4)cc3)ncnc12`, the growth was 101% in the assay with NCI-H23 lung; 96.2% in the assay on NCI-H226 lung; 92.8% with NCI-H322M lung; 101% in the assay on HOP-62 NSCLC; 98.8% in the assay with NCI-H460 lung; 88.2% in the assay with HOP-92 NSCLC. Also, the growth in the assay with NCI-H522 lung was 90.1%; in the assay with A549/ATCC NSCLC, 101%; in the assay with 786-0 renal, 97.8%.

As for `CC[C@H](Nc1nc(C)nc(N)c1C#N)c1nc2cccc(NCc3ccc(C(=O)NO)cc3)c2c(=O)n1-c1ccccc1`, the growth in the assay with NCI-H23 lung was -17.5% (active); in the assay on NCI-H226 lung, -3.97% (active); in the assay with NCI-H322M lung, 24.5%; with HOP-62 NSCLC it was 10.1%; with NCI-H460 lung, 2.36% (active); in the assay on HOP-92 NSCLC it was -1.54% (active). Further, the figures for the growth with NCI-H522 lung, with A549/ATCC NSCLC and in the assay on 786-0 renal were -36.4% (active), -31% (active) and 5.71% (active), respectively.
